Measurements reported in PubChem BioAssay (NCI).
The panel holds about 79,000 compounds, 15% with a hit somewhere; the sample as a whole holds those more often. Activity calls are given as the source filed them. Rule as the data show it: active = growth inhibition above about 70%; inactive = the rest.

Assays:
[1] = NCI Yeast Anticancer Drug Screen. Data for the rad52 strain (AID 147);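 also: 0% = growth of vehicle-treated control cultures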; conditions: S. cerevisiae rad52 mutant growth inhibition, active compounds read high
Summary of the method: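 Yeast strain carrying a DNA damage repair alteration was exposed to test compounds. Growth inhibition was measured relative to vehicle-treated controls.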

[2] = NCI Yeast Anticancer Drug Screen. Data for the wt1 strain (AID 149);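 also: 0% = growth of vehicle-treated wt1 cultures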; conditions: S. cerevisiae wt1 strain (SPY 50644) growth inhibition, active compounds read high
Summary of the method: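 Compounds are added to wt1 yeast cultures. Growth is then measured. Inhibition is expressed relative to vehicle-treated controls.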

[3] = NCI Yeast Anticancer Drug Screen. Data for the rad50EPP+ strain (AID 151);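 also: 0% = growth of vehicle-treated control cultures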; conditions: S. cerevisiae rad50 mutant strain, active compounds read high
Summary of the method: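 Yeast strain carrying rad50 alteration (rad50EPP+) exposed to compounds; growth inhibition measured relative to vehicle-treated controls.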

[4] = NCI Yeast Anticancer Drug Screen. Data for the rad50 strain (AID 155);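 also: 0% = growth of vehicle-only cultures of the same strain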; conditions: S. cerevisiae rad50 strain growth inhibition, active compounds read high
Summary of the method: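 Inhibition values express reduced yeast growth in compound-treated cultures relative to vehicle-treated controls.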

[5] = NCI Yeast Anticancer Drug Screen. Data for the mec2-1 strain (AID 157); conditions: S. cerevisiae mec2-1 strain, active compounds read high
Summary of the method: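 mec2-1 yeast strain, carrying an alteration in DNA damage repair or cell cycle control, was exposed to compounds; growth inhibition was measured relative to vehicle-treated controls.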

[6] = NCI Yeast Anticancer Drug Screen. Data for the rad14 strain (AID 159);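 also: 0% = growth of vehicle-treated control cultures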; conditions: S. cerevisiae rad14 strain growth inhibition, active compounds read high
Summary of the method: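 A mutant yeast strain defective in DNA damage repair is treated with compound; inhibition of its growth is scored against untreated, vehicle-exposed cultures.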

[7] = NCI Yeast Anticancer Drug Screen. Data for the CLN2oe strain (AID 163);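 also: 0% = growth of vehicle-only control cultures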; conditions: S. cerevisiae CLN2oe strain, active compounds read high
Summary of the method: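 Yeast cells carrying a defined cell-cycle control alteration were exposed to test compounds. Growth inhibition was scored against vehicle-treated control cultures.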

[8] = NCI Yeast Anticancer Drug Screen. Data for the bub3 strain (AID 167); conditions: S. cerevisiae bub3 mutant strain, active compounds read high
Summary of the method: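 Steps: expose the mutant yeast strain to compound; grow alongside vehicle-treated cultures; measure growth; express inhibition against the vehicle cultures.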

[9] = NCI Yeast Anticancer Drug Screen. Data for the wt2 strain (AID 169);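 also: 0% = growth of vehicle-treated yeast cultures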; conditions: S. cerevisiae wt2 strain growth inhibition, active compounds read high
Summary of the method: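 Yeast cells were exposed to test compounds, and growth inhibition was measured relative to vehicle-treated controls.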

[10] = NCI Yeast Anticancer Drug Screen. Data for the mlh1 strain (AID 171);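 also: 0% = growth of vehicle-treated control cultures of the same strain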; conditions: S. cerevisiae mlh1 strain growth inhibition, active compounds read high
Summary of the method: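 Yeast carrying a defined genetic alteration in DNA damage repair or cell cycle control were exposed to test compounds. Growth inhibition was measured relative to vehicle-treated controls.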

[11] = NCI Yeast Anticancer Drug Screen. Data for the sgs1 strain (AID 173);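 also: 0% = growth of vehicle-only control cultures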; conditions: S. cerevisiae sgs1 mutant, active compounds read high
Summary of the method: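 Yeast mutant strains carrying defined defects in DNA damage repair or cell cycle control were exposed to test compounds. Growth inhibition was scored against vehicle-treated controls.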

[12] = NCI Yeast Anticancer Drug Screen. Data for the mlh1 rad18 strain (AID 175); conditions: S. cerevisiae mlh1 rad18 strain growth inhibition, active compounds read high
Summary of the method: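 Growth inhibition of the yeast strain was measured after compound exposure and expressed relative to vehicle-treated controls. The strain carries defined defects in DNA damage repair.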

[13] = NCI Yeast Anticancer Drug Screen. Data for the rad18 strain (AID 177); conditions: S. cerevisiae rad18 mutant growth inhibition, active compounds read high
Summary of the method: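 Yeast carrying a defined DNA damage repair alteration were exposed to compounds. Growth inhibition was expressed relative to vehicle-treated controls.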

[14] = NCI Yeast Anticancer Drug Screen. Data for the sgs1 mgt1 strain (AID 161);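 also: 0% = growth of cultures given vehicle only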; conditions: S. cerevisiae sgs1 mgt1 strain, active compounds read high
Summary of the method: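 This yeast growth screen uses a strain with defined DNA-repair lesions; compound-treated growth is compared with vehicle-treated growth.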

[15] = NCI Yeast Anticancer Drug Screen. Data for the cln2 rad14 strain (AID 165);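 also: 0% = growth equal to vehicle treated cultures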; conditions: S. cerevisiae cln2 rad14 strain, active compounds read high
Summary of the method: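 Yeast carrying cln2 and rad14 alterations (cell cycle control and DNA damage repair) were exposed to compounds. Growth inhibition was measured against vehicle-treated controls.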

[16] = at 5.0 µM (retest, dose inferred, filed as 0.5)
[17] = at 50.0 µM (retest, dose inferred, filed as 5.0)

Measured: growth inhibition

C=Cc1cnc([N+](=O)[O-])n1C
active: [1]; at 33.0 µM 85% | [1]; at 100.0 µM 95% | [2]; at 100.0 µM 85% | [3]; at 33.0 µM 82% | [3]; at 100.0 µM 91% | [4]; at 33.0 µM 86% | [4]; [17] 87% | [4]; at 50.0 µM 78.5% | [4]; at 100.0 µM 94% | [5]; at 33.0 µM 87% | [5]; [17] 94% | [5]; at 50.0 µM 85.7% | [5]; at 100.0 µM 95% | [6]; at 11.0 µM 76% | [6]; at 33.0 µM 96% | [6]; at 100.0 µM 98% | [7]; at 100.0 µM 86% | [8]; at 50.0 µM 82.1% | [8]; at 100.0 µM 82% | [9]; at 100.0 µM 96% | [10]; at 100.0 µM 90% | [11]; at 33.0 µM 85% | [11]; at 100.0 µM 92% | [12]; [16] 79% | [12]; [17] 90% | [12]; at 50.0 µM 90.2% | [13]; at 1.2 µM 85% | [13]; at 3.7 µM 92% | [13]; at 11.0 µM 94% | [13]; at 33.0 µM 94% | [13]; at 100.0 µM 94%
inactive: [1]; at 1.2 µM 2% | [1]; at 3.7 µM 35% | [1]; at 11.0 µM 65% | [2]; at 1.2 µM 13% | [2]; at 3.7 µM 21% | [2]; at 11.0 µM 19% | [2]; at 33.0 µM 39% | [3]; at 1.2 µM -1% | [3]; at 3.7 µM 15% | [3]; at 11.0 µM 41% | [4]; at 1.2 µM 3% | [4]; at 3.7 µM 17% | [4]; [16] 23% | [4]; at 11.0 µM 52% | [5]; at 1.2 µM 11% | [5]; at 3.7 µM 3% | [5]; [16] 0% | [5]; at 11.0 µM 26% | [6]; at 1.2 µM -1% | [6]; at 3.7 µM 25% | [7]; at 1.2 µM -14% | [7]; at 3.7 µM 8% | [7]; at 11.0 µM 14% | [7]; at 33.0 µM 33% | [8]; at 1.2 µM -5% | [8]; at 3.7 µM -2% | [8]; [16] 8% | [8]; at 11.0 µM -2% | [8]; at 33.0 µM 20% | [8]; [17] 69% | [9]; at 1.2 µM -31% | [9]; at 3.7 µM -43% | [9]; at 11.0 µM -34% | [9]; at 33.0 µM 63% | [10]; at 1.2 µM -4% | [10]; at 3.7 µM 7% | [10]; at 11.0 µM 18% | [10]; at 33.0 µM 44% | [11]; at 1.2 µM 22% | [11]; at 3.7 µM 51% | [11]; at 11.0 µM 69%

Cc1nc2c(ncn2CCO)c(=O)[nH]1
inactive: [1]; at 1.2 µM -3% | [1]; at 3.7 µM -8% | [1]; at 11.0 µM -7% | [1]; at 33.0 µM -12% | [1]; at 100.0 µM -14% | [2]; at 1.2 µM -36% | [2]; at 3.7 µM -22% | [2]; at 11.0 µM -38% | [2]; at 33.0 µM -42% | [2]; at 100.0 µM -41% | [3]; at 1.2 µM -11% | [3]; at 3.7 µM 10% | [3]; at 11.0 µM 5% | [3]; at 33.0 µM 3% | [3]; at 100.0 µM 1% | [4]; at 1.2 µM -29% | [4]; at 3.7 µM -34% | [4]; [16] 29% | [4]; at 11.0 µM -32% | [4]; at 33.0 µM -33% | [4]; [17] 39% | [4]; at 50.0 µM 7.95% | [4]; at 100.0 µM -24% | [5]; at 1.2 µM 15% | [5]; at 3.7 µM -2% | [5]; [16] 13% | [5]; at 11.0 µM -3% | [5]; at 33.0 µM -3% | [5]; [17] 47% | [5]; at 50.0 µM -20.6% | [5]; at 100.0 µM -13% | [6]; at 1.2 µM -3% | [6]; at 3.7 µM 6% | [6]; at 11.0 µM 11% | [6]; at 33.0 µM -5% | [6]; at 100.0 µM -2% | [14]; [16] 29% | [14]; at 50.0 µM 2.1% | [7]; at 1.2 µM 0% | [7]; at 3.7 µM -7% | [7]; at 11.0 µM -2% | [7]; at 33.0 µM -6% | [7]; at 100.0 µM -4% | [15]; [16] 8% | [15]; [17] 34% | [15]; at 50.0 µM 8.25% | [8]; at 1.2 µM -10% | [8]; at 3.7 µM -7% | [8]; [16] 21% | [8]; at 11.0 µM -17% | [8]; at 33.0 µM -13% | [8]; at 50.0 µM 0.5% | [8]; at 100.0 µM -28% | [9]; at 1.2 µM -15% | [9]; at 3.7 µM -30% | [9]; at 11.0 µM -31% | [9]; at 33.0 µM -37% | [9]; at 100.0 µM -38% | [10]; at 1.2 µM -16% | [10]; at 3.7 µM -11% | [10]; at 11.0 µM -14% | [10]; at 33.0 µM -18% | [10]; at 100.0 µM -5% | [11]; at 1.2 µM 2% | [11]; at 3.7 µM 8% | [11]; at 11.0 µM 9% | [11]; at 33.0 µM 5% | [11]; at 100.0 µM -2% | [12]; [16] 45% | [12]; at 50.0 µM -40.7% | [13]; at 1.2 µM -38% | [13]; at 3.7 µM -32% | [13]; at 11.0 µM -9% | [13]; at 33.0 µM -35% | [13]; at 100.0 µM -36%
active: [8]; [17] 76% | [12]; [17] 91%

CC(=O)N1C(=O)/C(=C\C(=O)c2ccc([N+](=O)[O-])cc2)c2ccccc21
inactive: [1]; at 1.2 µM -14% | [1]; at 3.7 µM 18% | [1]; at 11.0 µM 53% | [2]; at 1.2 µM -10% | [2]; at 3.7 µM -15% | [2]; at 11.0 µM 21% | [3]; at 1.2 µM -12% | [3]; at 3.7 µM 35% | [3]; at 11.0 µM 4% | [4]; at 1.2 µM 0% | [4]; at 3.7 µM -8% | [4]; [16] 41% | [4]; at 11.0 µM 34% | [5]; at 1.2 µM -10% | [5]; at 3.7 µM 13% | [5]; [16] 60% | [5]; at 11.0 µM 28% | [6]; at 1.2 µM -8% | [6]; at 3.7 µM 9% | [6]; at 11.0 µM 31% | [14]; [16] 46% | [7]; at 1.2 µM -31% | [7]; at 3.7 µM 4% | [7]; at 11.0 µM 28% | [7]; at 33.0 µM 51% | [15]; [16] 25% | [15]; [17] 66% | [8]; at 1.2 µM -33% | [8]; at 3.7 µM -11% | [8]; [16] 12% | [8]; at 11.0 µM 22% | [10]; at 1.2 µM -8% | [10]; at 3.7 µM 14% | [10]; at 11.0 µM 67% | [11]; at 1.2 µM -13% | [11]; at 3.7 µM 27% | [11]; at 11.0 µM 66% | [13]; at 1.2 µM 1% | [13]; at 3.7 µM 26% | [13]; at 11.0 µM 61%
active: [1]; at 33.0 µM 92% | [1]; at 100.0 µM 97% | [2]; at 33.0 µM 77% | [2]; at 100.0 µM 97% | [3]; at 33.0 µM 89% | [3]; at 100.0 µM 95% | [4]; at 33.0 µM 93% | [4]; [17] 98% | [4]; at 50.0 µM 85.5% | [4]; at 100.0 µM 95% | [5]; at 33.0 µM 91% | [5]; [17] 98% | [5]; at 50.0 µM 89.5% | [5]; at 100.0 µM 97% | [6]; at 33.0 µM 86% | [6]; at 100.0 µM 97% | [14]; [17] 98% | [14]; at 50.0 µM 88.8% | [7]; at 100.0 µM 96% | [15]; at 50.0 µM 84.5% | [8]; at 33.0 µM 95% | [8]; [17] 96% | [8]; at 50.0 µM 86.8% | [8]; at 100.0 µM 96% | [10]; at 33.0 µM 95% | [10]; at 100.0 µM 97% | [11]; at 33.0 µM 96% | [11]; at 100.0 µM 96% | [13]; at 33.0 µM 90% | [13]; at 100.0 µM 97%
